# Compound activity deposited in PubChem by National Center for Advancing Translational Sciences (NCATS).
# An excerpt weighted towards active compounds, which were near 7.2% of everything screened.
# ERK AVP inh – qHTS Assay for Inhibitors of the ERK Signaling Pathway using a Homogeneous Screening Assay; AID 995, 2007; HEK293-V1b, vasopressin-stimulated pERK AlphaScreen; Potency, µM (highest dose often 57.5 µM), without a hit: top-dose activity, negative = inhibition, hits mostly inhibitors; 0.99% of 72,000 active; also: % is scaled to controls: 0 for no effect and ±100 for the full control effect; nearly all actives have a fitted effect of over 55% in size
#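 Phosphorylated ERK1/2 detected via AlphaScreen bead proximity in lysates of V1b-expressing HEK293 cells given 25 nM vasopressin for 5 min after 30 min compound exposure (37 °C). AC50 from Hill equation; basal DMSO 0%, vasopressin 100%.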
# Luciferase inh – qHTS Assay for Inhibitors of Firefly Luciferase | Luciferin 4-monooxygenase (Photinus pyralis), P08659 | purified firefly luciferase, luminescence, 8 min | Potency, µM (top dose mostly 57.1 µM), for the others: top-dose activity change, negative = inhibition, actives largely listed as inhibitors | 2.2% of 72,000 active | AID 411, 2009; also: % is scaled to controls: 0 for no effect and ±100 for the full control effect; nearly all actives have a fitted effect of over 40% in size
#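 qHTS concentration-response profiling: light output of P. pyralis luciferase with luciferin and 10 uM ATP, imidazole buffer pH 7.2. Read by luminescence after 8-min room-temperature incubation.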
# HEK293 cAMP ctrl – qHTS Assay for Agonists of the Thyroid Stimulating Hormone Receptor: Activators of Intracellular cAMP Concentrations in Parental HEK 293; parental HEK293 CNG cAMP sensor, membrane potential fluorescence; Potency, µM (doses to about 57.1 µM), for inactives: top-dose activation, hits mostly activators; 2.5% of 73,000 active; also: % of control where 0% means no effect; nearly all actives have a fitted effect of over 55% in size
#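 Counterscreen for endogenous-receptor signalling: CNG-channel HEK 293 cells report cAMP rise by membrane depolarization. After 60 min dye equilibration with 100 uM RO 20-1724, compounds incubated 30 min before bottom-read fluorescence at 590 nm.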
# TSHR agonist – qHTS Assay for Agonists of the Thyroid Stimulating Hormone Receptor; Thyrotropin receptor (Homo sapiens), P16473; HEK293-CNG-TSHR cells (CNG channel as cAMP sensor), membrane potential dye, cAMP; Potency, µM (titrated, usually from 57.1 µM), for the others: at the top dose activation, usual class: activators; 0.48% of 73,000 active; active = well fitted activation curve with a large enough effect in the main read-out, with a control signal flat, not every such curve was filed as active; inconclusive = small, poorly fitted or top-dose-only effect, or a change in a side signal; inactive = no such curve, though single readings can be large or run the other way; % of control where 0% means no effect;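 also: the control signal comes from parental cells without the receptor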
#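 cAMP rise detected as CNG-channel membrane depolarization by fluorescent dye (emission 590 nm), 30 min after compound, following 60 min dye loading containing 100 uM RO 20-1724 at room temperature. Cells: TSHR/CNG HEK 293, with parental CNG HEK 293 as control.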
# Bst PK mod – Pyruvate Kinase. purified pyruvate kinase, luminescence ATP production; ribose 5-phosphate activator present at AC10. Potency, µM. 1.2% of 51,000 active; in the data active = potency below about 11 µM; inconclusive = mostly about 12 µM to 25 µM;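 the screen sought inhibitors and activators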;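 also: scaled between full activation by ribose 5 phosphate and full inhibition by luteolin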
# Tau fil binding – qHTS Assay for Tau Filament Binding. recombinant tau filaments, thioflavin S fluorescence, 15 h; filaments grown with octadecylsulfate alongside compound. 2% of 71,000 active. Potency, µM (highest dose often 57.1 µM), inactives show top-dose activity change, negative = inhibition. Microtubule-associated protein tau (Homo sapiens), P10636;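 also: % is scaled to controls: 0 for no effect and ±100 for the full control effect; actives lower thioflavin S fluorescence by blocking filaments or displacing dye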
# Target sequence (P10636 whole entry, looked up): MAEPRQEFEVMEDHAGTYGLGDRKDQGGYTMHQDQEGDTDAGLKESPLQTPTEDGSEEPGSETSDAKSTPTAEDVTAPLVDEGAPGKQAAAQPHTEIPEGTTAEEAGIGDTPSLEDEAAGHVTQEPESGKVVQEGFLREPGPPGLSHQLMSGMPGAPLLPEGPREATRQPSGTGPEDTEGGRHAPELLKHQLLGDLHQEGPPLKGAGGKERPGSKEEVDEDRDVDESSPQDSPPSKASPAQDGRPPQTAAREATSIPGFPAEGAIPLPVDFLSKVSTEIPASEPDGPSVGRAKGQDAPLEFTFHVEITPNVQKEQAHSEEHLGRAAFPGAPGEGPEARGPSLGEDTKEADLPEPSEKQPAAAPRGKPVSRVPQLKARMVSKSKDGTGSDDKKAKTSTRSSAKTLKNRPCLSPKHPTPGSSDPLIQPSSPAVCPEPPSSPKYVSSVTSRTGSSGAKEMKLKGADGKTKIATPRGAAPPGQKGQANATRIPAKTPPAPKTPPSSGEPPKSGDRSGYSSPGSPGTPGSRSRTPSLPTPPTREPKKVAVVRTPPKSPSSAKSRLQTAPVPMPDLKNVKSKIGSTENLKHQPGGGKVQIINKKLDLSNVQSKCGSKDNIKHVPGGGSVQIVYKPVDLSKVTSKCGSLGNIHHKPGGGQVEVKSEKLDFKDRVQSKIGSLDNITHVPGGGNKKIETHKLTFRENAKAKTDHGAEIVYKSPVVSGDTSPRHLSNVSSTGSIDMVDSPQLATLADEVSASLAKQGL
#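 Assay mix: 1 uM His-tagged tau, 30 uM sodium octadecylsulfate, thioflavine S dye in HEPES/NaCl/DTT buffer. Compound is added prior to the inducer. Fluorescence after 15 h at 37 C.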
# Starred values were filed as active, the others as inactive; i = inactive; ? = inconclusive; nt = no result shown; [ ] = dose if it differs, or a comment. Unless noted, calls follow the shape of the dose curve; as a rule, active = well fitted curve in the direction sought with a large enough effect; inconclusive = small, poorly fitted or top-dose-only effect, or another doubt; inactive = no such curve, though single readings can be large; an effect the other way counts as inactive or inconclusive. Potency is read from the fitted curve at half-maximal effect.
SMILES,ERK AVP inh,Luciferase inh,HEK293 cAMP ctrl,TSHR agonist,Bst PK mod,Tau fil binding
CCOC(=O)N1CCN(C(=O)c2cc(-c3ccc(OCC)cc3)nc3ccccc23)CC1,?,0.79µM*,17%,18%,1.1*,-7%
O=C(c1cc2c(s1)-c1ccccc1OC2)N1CCCC1,1%,13µM*,15%,22%,nt,63%
CCN1C(=O)[C@H]2[C@H]3[C@H](O)[C@H](O)C/C(=N/O[C@@H](C)CN4CCCCc5nc(C)c(C)cc54)[C@@H]3CC[C@@H]2C1=O,12%[11.5 µM],0%[11.4 µM],0%[11.4 µM],5%[11.4 µM],nt,nt
COc1cc(C2c3cc4c(cc3C(OC3OC5COC(C)O[C@@H]5C(O)C3O)C3COC(=O)C23)OCO4)cc(OC)c1O (stereo not given in full),14%,nt,nt,nt,nt,nt
CN(C)CN1C(=O)S/C(=C2/C(=O)N(CN(C)C)c3ccccc32)C1=O,-9%[11.5 µM],1%[11.4 µM],-7%[11.4 µM],-4%[11.4 µM],nt,5%[11.4 µM]
COCCNc1nc(-c2ccccc2CN(C)C)nc2ccccc12,-10%,0%[2.29 µM],?,?,nt,7%
Nc1nc2c([nH]c(=S)n2C2OC(CO)C(O)C2O)c(=O)[nH]1 (stereo not given),-4%,nt,nt,nt,nt,nt
COc1ccc(OC)c(N/C(=N\c2nc(C)cc(C)n2)NC(=O)c2ccco2)c1,-11%,2%,25µM*,?,>57,0%
O=c1cc(-c2ccccc2)oc2cc(O)cc(O)c12,?,13µM*,2%[25.6 µM],-3%[25.6 µM],nt,-19%[25.6 µM]
CCNc1ncc2nc(C)c(=O)n(CCc3ccccc3)c2n1,8%,1%[11.4 µM],24%,5%,nt,22%
CN1CCN(c2nc(-c3cccc(C#N)c3)nc3ccccc23)CC1,-22%,2%[2.29 µM],23%,nt,nt,60%
COCC(=O)N1CCC2(CC1)CN(C(=O)Nc1ccc(OC)cc1)C2,4%,0%[11.4 µM],9%,4%,nt,-3%
Cc1cc(C(=O)CSc2nnc(-c3cccs3)n2Cc2ccccc2)c(C)n1C,-5%,-1%,?,?,>57,30%
CCOc1ccc(NC(=O)c2ccccc2CO)cc1,18%,?,5%,11%,nt,-3%
CCC(C)(C)NC(=O)C(c1cccn1C)N(Cc1ccccc1)C(=O)Cn1nnc2ccccc21 (stereo not given),-15%,1%,10µM*,?,>57,8%
COc1ccc(OC)c(NC(=O)c2cc3sccc3n2C)c1,-14%,-26%,25µM*,?,nt,-9%
Cc1ccc(C(C(=O)NCc2ccco2)N(CCc2ccccc2)C(=O)Cn2nnc3ccccc32)o1 (stereo not given),-2%,1%,13µM*,?,>57,-1%
COc1ncc2ncc(=O)n(CCC#N)c2n1,-8%,1%[11.4 µM],9%,2%,nt,6%
COC(=O)N1CCC[C@@]2(CCN(C(=O)Nc3cccc(C#N)c3)C2)C1,7%,-1%[11.4 µM],13%,10%,nt,-4%
CCn1c(SCC(=O)Nc2ccccc2N2CCCCC2)nc2c1c(=O)n(C)c(=O)n2C,-18%,1%,16µM*,?,>57,36%
CCOC(=O)c1c(N)sc(C(N)=O)c1C,13µM*,0%,3%,2%,nt,1%
COc1ccc(NC(=O)c2ccco2)c(OC)c1,-3%,-7%,1%,5%,>57,-2%
Cc1ccc(C(=O)CSc2nc(C)cc(SCc3nnc(-c4ccccc4)o3)n2)cc1,-5%,0%,7.9µM*,?,>57,-3%
CCOC(=O)C1CCCN(S(=O)(=O)c2cn(C)c(=O)n(C)c2=O)C1 (stereo not given),nt,1%,8%,-2%,nt,9%
CN1CCN(c2ncc3nc(-c4cc(F)cc(F)c4)c(=O)n(-c4ccccc4)c3n2)CC1,50%,0%[11.4 µM],-36%,?,nt,52%
SMILES,ERK AVP inh,Luciferase inh,HEK293 cAMP ctrl,TSHR agonist,Bst PK mod,Tau fil binding
O=C1c2ccccc2C(=O)N1CCCc1nc(-c2ccc(Cl)cc2)no1,2%,4%,0.16µM*,?,nt,7%
COc1cc(-c2nnn(CC(=O)NC3CCS(=O)(=O)C3)n2)ccc1OCc1ccccc1 (stereo not given),1%,13µM*,-8%,-4%,nt,-7%
c1ccc2c(Oc3ccc4c(c3)OCO4)nncc2c1,6%,16µM*,-7%,1%,i,6%
O=c1cnc2cnc(Oc3ccccc3)nc2n1Cc1cccs1,-17%,1%[11.4 µM],20µM*,?,nt,-9%
COC(=O)c1ccc(Oc2nc(NC(C)C)nc(N(C)C)n2)cc1,5%,-3%,21%,10%,>57,19%
CC(C)C(C)(C)C(C)(C)C(C)(C)S,19%,nt,28%,7%,nt,7%
O=C(c1ccncc1)N1CCC2(CC1)CCN(c1ccccc1)CC2,-21%,1%[11.4 µM],-8%,-1%,nt,11%
Cc1ccc(-c2nc3ccccc3[nH]2)cc1NC(=O)c1ccco1,-5%,20µM*,13%,4%,i,-1%
Cc1[nH]c(C)c(Cl)c(=O)c1Cl,12%,nt,nt,nt,nt,nt
O=C(CSCc1cccc(F)c1)N1CCN(c2ccccc2)CC1,-1%,-9%,32µM*,?,>57,4%
Cc1ccc(C)c(SCC(=O)Nc2nnc(-c3ccccc3)o2)c1,-2%,-3%,23%,6%,3.1*,-10%
O=C(c1cc(C(F)(F)F)cc(C(F)(F)F)c1)N1CCC2(CCN(Cc3nccs3)CC2)CC1,-17%,1%[11.4 µM],8%,-3%,nt,-5%
Cc1ccc2oc(-c3cccc(NC(=O)C4CCCO4)c3)nc2c1 (stereo not given),-22%,20µM*,23%,4%,i,6%
COc1ccccc1CNc1nc(-c2ccccc2CN(C)C)nc2ccccc12,21%,1%[2.29 µM],?,?,nt,170%
CCCCOC(=O)c1[nH]c2c(c1C)C(=O)CC(c1cc(OC)c(OC)c(OC)c1)C2 (stereo not given),25µM*,2%,?,?,nt,192%
CN(C)c1ccc(-c2ccc3ncnc(NCc4ccccc4)c3c2)cc1,13µM*,1%[2.29 µM],-53%,?,nt,2.5µM*
N#Cc1nc(Cc2ccccc2)oc1N1CCN(c2ccccc2)CC1,25µM*,4%,?,?,>57,5%
Cc1ccc(S(=O)(=O)N2CCN(C(=O)CN3CCOCC3)C2c2ccccc2)cc1 (stereo not given),-14%,-3%,20µM*,?,>57,3%
NCCC[C@@H](CC(=O)N[C@@H]1CCCC[C@H]1C(=O)N[C@H](CC(=O)N[C@@H](CCC(=O)O)CC(=O)O)Cc1ccccc1)NC(=O)C[C@H](CO)NC(=O)[C@@H]1CCCC[C@H]1N,nt,nt,3%,8%,nt,4%
CCn1c(SCc2ccc(OC)cc2)nnc1-c1ccncc1,-14%,1%,25µM*,?,>57,52%
CCn1c(C)csc1=NC(=O)c1ccccc1,12%,-20%,2%,3%[11.4 µM],>57,-5%
